One may read the viability as a read-out of living cells in per cent, often relative to untreated cells. Usually remaining activity stands for the signal under treatment as a percentage of the control signal. The term AC50 denotes the midpoint of the concentration-response curve, whichever way the signal moves. In general, inhibition refers to the relative decrease from the control value, in per cent.

“And” between values parts separate entries of the source, which are not always exact repeats. Identical values can stand only once. Inconclusive results are not listed. A structure can be active in one record and inactive in another. The source made the active and inactive calls.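 The calls were made as follows, unless noted: active = normalized viability below 100% at a tested concentration; inactive = the rest.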

Assay [1] can be described thus: P. berghei load reduction in hepatocytes – cell-based, HepG2, luciferase luminescence, HepG2 viability, primary screen (AID 624349; in the data active = parasite load remaining mostly below about 12%, no sharp cut-off; inactive = mostly above about 10%;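 also: 100% = mean of DMSO negative control wells on the same plate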). To be noted: P. berghei liver stage in HepG2, luciferase luminescence, concentration not given here; parasite load remaining: stronger effect = lower value; viability: measured here: HepG2 viability without parasites.
Assay [2] deals with Aerobactin synthetase IucA (Klebsiella pneumoniae). Briefly: inhibition of K. pneumoniae IucA enzyme – biochemical, Tocris library, absorbance (AID 1345561; call rule not given here;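 also: 100% = enzyme without compound and 0% = no enzyme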). Conditions: purified IucA enzyme assay, absorbance (OD) read-out; stronger effect = lower value;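 tested at 8 µM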.
Assay [3] can be described thus: viability loss in pontine glioma line – cell-based, JHH-DIPG-1, MIPE4.0, CellTiter-Glo, qHTS, dose response (AID 1347062; cut-off not given, nearly all actives have AC50 up to about 27 µM;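 as to AC50: cells exposed to compound for two days before readout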). Conditions: JHH-DIPG-1 viability, CellTiter-Glo ATP luminescence. For orientation: ATP-based viability assays read luminescence as a measure of living cells.
Assay [4] is described as follows: viability loss in pontine glioma line – cell-based, SU-DIPG-IV, MIPE4.0, CellTiter-Glo, qHTS, dose response (AID 1347063; cut-off not given, nearly all actives have AC50 up to about 30 µM;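 also: compound exposure lasted 48 hours before the viability readout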). To be noted: CellTiter-Glo ATP luminescence.
A short description of assay [5]: viability loss in pontine glioma line – cell-based, SU-DIPG-XIII, MIPE5.0, CellTiter-Glo, qHTS, dose response (AID 1347064; cut-off not given, nearly all actives have AC50 up to about 23 µM). Conditions: CellTiter-Glo ATP luminescence.
The nature of assay [6]: growth inhibition of DIPG cells – cell-based, MIPE4.0 library, CellTiter-Glo luminescence, qHTS (AID 1347066; cut-off not given, nearly all actives have AC50 up to about 30 µM;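 also: cells exposed to compound for 48 hours before readout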). Conditions: SU-DIPG-VI viability, CellTiter-Glo ATP luminescence.
Assay [7] can be described thus: compounds altering HSF1 focus formation in cells – imaging, Selleck Cancer Library (AID 1347162; in the data active = plate-normalised HSF1 focus index below about 0.46). Conditions: human cells, HSF1 nuclear foci imaging, at 10 µM; SSMD: measured here: HSF1 foci SSMD mean; cell count: measured here: cell number; plate-normalised HSF1 focus index: stronger effect = lower value.
Assay [8] is described as follows: MELAS cybrid and Rieske KO viability enhancers – cell-based, MELAS cybrids, Rieske KO mouse fibroblasts, CellTiter-Glo, primary screen (AID 1508586;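 active = mean z-score across replicates of 1.96 or higher in either the MELAS or the Rieske mutant cell line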;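 also: z relative to plate mean and SD of compound and empty wells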). To be noted: low glucose.
Assay [9] can be described thus: drug combination growth inhibition, ovarian cancer – cell-based, oncology-focused library, rucaparib conditional, profiling panel (AID 1508598). To be noted: patient-derived ovarian cancer cells, CellTiter-Glo viability, 144 h, stronger effect = lower value.
Assay [10] can be described thus: galactose survival enhancers in mitochondrial complex I cybrids – cell-based, galactose medium, ATP luminescence, primary screen (AID 1645843;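 active = z-score of at least 1.8 in each of two replicates, scored against plate mean and spread of sample wells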;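 also: positive z means more ATP and so rescue of galactose-driven cybrid death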). Conditions: complex I mutant cybrid cells, 72 h, stronger effect = higher value.
Assay [11] can be described thus: viability loss in pontine glioma line – cell-based, SU-DIPG-XIII, MIPE4.0, CellTiter-Glo, qHTS, dose response (AID 1347061; cut-off not given, nearly all actives have AC50 up to about 37 µM;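 also: cells exposed to compound for 48 hours before readout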). Conditions: CellTiter-Glo ATP luminescence.
Assay [12] in a line: JHH-DIPG-1 glioma cell viability, MIPE5.0 library, CellTiter-Glo luminescence, qHTS (AID 1347067; cut-off not given, nearly all actives have AC50 up to about 26 µM;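 also: cells exposed to compound for 48 hours before readout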). To be noted: JHH-DIPG-1 glioma viability, CellTiter-Glo ATP luminescence.
Assay [13] in a line: growth inhibition of DIPG cells – cell-based, MIPE5.0 library, qHTS (AID 1347068; cut-off not given, nearly all actives have IC50 up to about 30 µM). Conditions: SU-DIPG-XXV viability.
The nature of assay [14]: viability loss with induced miR-34 in A549 – imaging, A549 dox-inducible miR-34, nuclei and caspase counts, primary screen (AID 1347080;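 active = compounds whose cell count with miR-34 switched on is under 0.7 times the count with it off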). To be noted: A549 miR-34 inducible, Hoechst nuclei count, 48 h.
In assay [15] the test system is Hepatitis C virus NS3 helicase. Briefly: blockers of NS3h binding to ssDNA – biochemical, fluorescence polarization, LOPAC1280 library, primary screen (AID 687035; in the data active = inhibition above about 37%). To be noted: Purified HCV NS3 helicase, Cy5-dT15 ssDNA binding fluorescence polarization; stronger effect = higher value; concentration not given here. On the technique in general: In fluorescence polarisation assays a small probe gives low polarisation when free and higher when bound to something large.

Assay [16] in a line: compounds altering Cy5-DNA-NS3h complex signal – biochemical, LOPAC1280, artefact control for HCV NS3 helicase inhibitor project (AID 687037; call rule not given here). To be noted: Cy5-DNA-NS3h complex fluorescence interference counterscreen. A general note: A counterscreen serves to expose hits that act by an unwanted route or on another target.
Setting [17] is: MELAS cybrid survival, CellTiter-Glo 48 h, stronger effect = higher value.
Setting [18] is: Rieske KO mouse fibroblast survival, CellTiter-Glo 72 h.
The mark [19] stands for this setting: stronger effect = lower value, cell number ratio, induced over uninduced.
Setting [20] is: measured here: relative caspase fold change +Dox/-Dox.
Where [21] appears, read: measured here: total cells with miR-34 induction, stronger effect = lower value.
Where [22] appears, read: measured here: total cells without miR-34 induction.

For the compound `CS(=O)c1ccc(-c2nc(-c3ccc(F)cc3)c(-c3ccncc3)[nH]2)cc1` (configuration not stated), in [1], the parasite load remaining was 28.5% (inactive). The viability in assay [1] was 76.8%; in [9] (at 0.000305 µM, OCI-C5x cells, with rucaparib 10 µM, 100% = cells with rucaparib alone), 128% (inactive); in assay [9] (at 0.000305 µM, OCI-C5x cells, without rucaparib), 139% (inactive); in [9] (at 0.000305 µM, OCI-P5x cells, with rucaparib 20 µM, 100% = cells with rucaparib alone) it was 109% (inactive); in [9] (at 0.000305 µM, OCI-P5x cells, without rucaparib), 111% (inactive); in [9] (at 0.00122 µM, OCI-C5x cells, with rucaparib 10 µM, 100% = cells with rucaparib alone) it was 123% (inactive). Further, the viability is 135% (inactive) in assay [9] (at 0.00122 µM, OCI-C5x cells, without rucaparib); 103% (inactive) in assay [9] (at 0.00122 µM, OCI-P5x cells, with rucaparib 20 µM, 100% = cells with rucaparib alone); 107% (inactive) in assay [9] (at 0.00122 µM, OCI-P5x cells, without rucaparib); 134% (inactive) in [9] (at 0.00488 µM, OCI-C5x cells, with rucaparib 10 µM, 100% = cells with rucaparib alone); 139% (inactive) in [9] (at 0.00488 µM, OCI-C5x cells, without rucaparib); 108% (inactive) in [9] (at 0.00488 µM, OCI-P5x cells, with rucaparib 20 µM, 100% = cells with rucaparib alone). The viability was 111% (inactive) in assay [9] (at 0.00488 µM, OCI-P5x cells, without rucaparib); 128% (inactive) in [9] (at 0.0195 µM, OCI-C5x cells, with rucaparib 10 µM, 100% = cells with rucaparib alone); 145% (inactive) in [9] (at 0.0195 µM, OCI-C5x cells, without rucaparib); 108% (inactive) in assay [9] (at 0.0195 µM, OCI-P5x cells, with rucaparib 20 µM, 100% = cells with rucaparib alone); 108% (inactive) in assay [9] (at 0.0195 µM, OCI-P5x cells, without rucaparib); 127% (inactive) in assay [9] (at 0.0781 µM, OCI-C5x cells, with rucaparib 10 µM, 100% = cells with rucaparib alone). Besides, the viability in assay [9] (at 0.0781 µM, OCI-C5x cells, without rucaparib) was 164% (inactive); in [9] (at 0.0781 µM, OCI-P5x cells, with rucaparib 20 µM, 100% = cells with rucaparib alone), 108% (inactive); in assay [9] (at 0.0781 µM, OCI-P5x cells, without rucaparib), 112% (inactive); in assay [9] (at 0.313 µM, OCI-C5x cells, with rucaparib 10 µM, 100% = cells with rucaparib alone), 129% (inactive); in [9] (at 0.313 µM, OCI-C5x cells, without rucaparib), 159% (inactive); in assay [9] (at 0.313 µM, OCI-P5x cells, with rucaparib 20 µM, 100% = cells with rucaparib alone) it was 119% (inactive). For the same compound, the viability in [9] (at 0.313 µM, OCI-P5x cells, without rucaparib) is 111% (inactive); in assay [9] (at 1.25 µM, OCI-C5x cells, with rucaparib 10 µM, 100% = cells with rucaparib alone) it was 116% (inactive); in assay [9] (at 1.25 µM, OCI-C5x cells, without rucaparib), 166% (inactive); in [9] (at 1.25 µM, OCI-P5x cells, with rucaparib 20 µM, 100% = cells with rucaparib alone) it was 130% (inactive); in assay [9] (at 1.25 µM, OCI-P5x cells, without rucaparib), 108% (inactive); in assay [9] (at 5 µM, OCI-C5x cells, with rucaparib 10 µM, 100% = cells with rucaparib alone), 132% (inactive). The viability in assay [9] (at 5 µM, OCI-C5x cells, without rucaparib) was 161% (inactive); in [9] (at 5 µM, OCI-P5x cells, with rucaparib 20 µM, 100% = cells with rucaparib alone), 119% (inactive); in [9] (at 5 µM, OCI-P5x cells, without rucaparib), 113% (inactive). The remaining activity in [2] was 113% (inactive) and 119% (inactive). The AC50 was 15.2 µM (active) in [3] and 48.1 µM (active) in assay [4]. For the same compound, the call in [5] and in assay [6] was inactive. Moreover, the SSMD in assay [7] is 2.53. Besides, the cell count in assay [7] came out at 7460. Also, the plate-normalised HSF1 focus index in assay [7] was 1.16 (inactive). Besides, the z-score was -0.617 (inactive) in assay [8] (setting [17]); 0.991 in assay [8] (setting [18]); 1.98 (inactive) and 3.42 (active) in assay [10].

Turning to `CC(Oc1ccc(O)cc1)(P(=O)(O)O)P(=O)(O)O`, the remaining activity in assay [2] is 115% (inactive). Further, the outcome in assay [11], in assay [3], in assay [4], in assay [5], in [6] and in [12] was inactive. Further, the compound was called inactive in [13]. In addition, the values for the fold change in [14] (setting [19]) and in [14] (setting [20]) were 0.98 (inactive) and 0.597, respectively. In addition, the cell count in assay [14] (setting [21]) was determined as 9020; in [14] (setting [22]) it was 9200. Moreover, the z-score in assay [10] is -0.285 (inactive).

With `COc1cc(OC)c(NC(=O)Nc2cc(C)on2)cc1Cl`, in assay [2], the remaining activity was 101% (inactive). Moreover, the outcome in assay [11], in assay [3], in assay [4], in assay [5], in assay [6] and in [12] was inactive. For the same compound, the fold change in [14] (setting [19]) is 0.801 (inactive) and 0.945 (inactive); in assay [14] (setting [20]), 0.762 and 1.52. Also, the cell count in assay [14] (setting [21]) was 8290 and 9250; in assay [14] (setting [22]) it was 10400 and 9800. Besides, the z-score was -0.366 (inactive) in [8] (setting [17]), 1.34 in assay [8] (setting [18]) and 1.75 (inactive) in [10].

For `Cc1[nH]c(/C=C2\C(=O)Nc3ccccc32)c(C)c1CCC(=O)O`, in [2], the remaining activity was 95.9% (inactive). Besides, in [3], the AC50 was 16.6 µM (active). The fold change is 0.887 (inactive) in assay [14] (setting [19]) and 1.48 in assay [14] (setting [20]). The cell count is 5970 in assay [14] (setting [21]) and 6730 in [14] (setting [22]). Also, in [10], the z-score was 0.51 (inactive).

In the case of `Nc1ncnc2nc(-c3ccc(N4CCOCC4)nc3)cc(-c3cccc(Br)c3)c12`, in assay [1], the parasite load remaining was 57.8% (inactive). Moreover, the viability in assay [1] is 155%. Besides, the inhibition in [15] is -6% (inactive). For the same compound, in [16], the fluorescence ratio (interference) is 0.9 (inactive). Also, the remaining activity in assay [2] was 93.4% (inactive). Besides, the result in assay [3], in assay [5] and in [12] was inactive. For the same compound, the fold change in [14] (setting [19]) is 0.949 (inactive); in assay [14] (setting [20]), 1.03. In addition, the values for the cell count in [14] (setting [21]) and in assay [14] (setting [22]) were 7250 and 7640, respectively. The z-score in [10] is 2.27 (active).

Source of the values: PubChem BioAssay.
